Each structure is given as a SMILES string. “And” between values parts separate entries of the source, which are not always exact repeats. Identical values can stand only once. The campaign covered roughly 70,000 compounds. About 470 (0.67%) were called active. Where a call stands in place of a potency, no number is given. Not shown: some 18% with an inconclusive outcome. The sample holds actives, similar compounds and a random draw of the others, so the mix is not that of the screen. Calls follow the shape of the full dose curve.
Potency is read from the fitted curve at half-maximal effect.

The nature of this test: qHTS Assay for Anthrax Lethal Toxin Internalization. Also: nearly all actives have a fitted effect of over 50% in size. The settings on record: Cells, FRET ratio (460/530); series mostly up to 40 µM.
Regarding `CO[C@@H]1COC(=O)C/C=C\[C@H](C)[C@@H](NS(=O)(=O)c2ccc(C)cc2)COC(=O)C/C=C\[C@@H]1C`, the activity change, negative = inhibition is -10% [at 8 µM] (inactive) and -6.83% [at 8 µM] (inactive).

As for `CC(=O)N1CCC2(CCCN(Cc3ccc(C#N)cc3)C2)CC1`, the activity change, negative = inhibition entry was “inactive”.

With `N[C@@H](C(=O)O)c1ccc(P(=O)(O)O)cc1`, the activity change, negative = inhibition result was “inactive”.

For `C/C=C/C=C/C(=O)O`, the activity change, negative = inhibition entry was “inactive”.

For the molecule `CC(C)(C)NCC[C@@H](O)c1cc(C(F)(F)F)nc2c(C(F)(F)F)cccc12`, the activity change, negative = inhibition is -2.37% [at 8 µM] (inactive).

Consider `C[N+](C)(C)CCCCCNCC12CC3CC(CC(C3)C1)C2`, for which the activity change, negative = inhibition result was “inactive”.

Take `NCC[Se][Se]CCN`: the Potency was 0.0794 µM (active).

As for `c1ccc2c(c1)[I+]c1ccccc1-2`, the Potency was 15.8 µM (active).

Consider `Cc1cccc(NC(=O)COc2ccccc2C)n1`, for which the activity change, negative = inhibition result is “inactive”.

As for `Cc1ccccc1N1CCN(S(=O)(=O)C[C@@]23CC[C@H](C[C@H]2NC(=O)[C@@H](N)CCS(C)(=O)=O)C3(C)C)CC1`, the activity change, negative = inhibition result was “inactive”.

Regarding `c1ccc2nc(C3=NCCN3)cnc2c1`, the activity change, negative = inhibition result was “inactive”.

With `Cc1ccnc(-n2sc3ccccc3c2=O)n1`, the Potency is 0.316 µM (active).

Regarding `COc1cc([C@H]2c3cc4c(cc3[C@@H](O[C@@H]3O[C@H]5CO[C@@H](C)O[C@]5(O)C[C@H]3O)[C@@H]3COC(=O)[C@H]23)OCO4)cc(OC)c1O`, the activity change, negative = inhibition entry was “inactive”.

With `O=c1[nH]c(=O)n([C@H]2C[C@H](O)[C@H](CO)O2)cc1Br`, the activity change, negative = inhibition result was “inactive”.

As to `COC(=O)CCCCCN1C(=O)NC(c2ccc(-c3ccccc3)cc2)C(C(=O)OCc2ccccc2)=C1C` (centres undefined), the activity change, negative = inhibition entry is “inactive”.

Consider `CC(Cc1ccccc1)C(=O)N(C)Cc1ccccc1` (centres undefined), for which the activity change, negative = inhibition result is “inactive”.

Take `COC(=O)[C@@]1(Cc2ccccc2)[C@H]2c3cc(C(=O)N(C)C)n(CCSCCO)c3C[C@H]2CN1C(=O)c1ccccc1`: the activity change, negative = inhibition entry was “inactive”.

For the molecule `CCC(Sc1nncn1C)C(=O)Nc1nnc(-c2ccc(Cl)cc2)s1` (centres undefined), the activity change, negative = inhibition result is “inactive”.

In the case of `CCCCCCOC(=O)NCC(O)c1ccccc1` (centres undefined), the activity change, negative = inhibition entry was “inactive”.

For the molecule `N#Cc1nc(-c2ccc(OCc3ccccc3)cc2)oc1NCCCN1CCOCC1`, the Potency is 12.6 µM (active).

With `COc1ccccc1CNc1ccnc(-c2c(C)noc2C)n1`, the activity change, negative = inhibition entry is “inactive”.

For `O=C(O)COc1c(Cl)cc(Cl)c2cccnc12`, the activity change, negative = inhibition is 10.5% [at 8 µM] (inactive).

With `O=NO`, the activity change, negative = inhibition result was “inactive”.

Regarding `COc1cccc([C@H](O)Cn2cc(-c3ccc(CON=C(C)C)cc3)nn2)c1`, the activity change, negative = inhibition was -1.91% [at 8 µM] (inactive).

Regarding `O=C(NCCc1ccc2c(c1)OCCO2)c1cc2ccccc2o1`, the Potency is 12.6 µM (active).

`COC(=O)[C@@]1(Cc2ccc(F)cc2)[C@H]2c3cc(C(=O)N4CCCC4)n(C[C@H](O)CO)c3C[C@H]2CN1C(=O)c1ccccc1`: the activity change, negative = inhibition result was “inactive”.

Turning to `N#Cc1nc(Cc2ccccc2)oc1NCCc1ccccc1`, the activity change, negative = inhibition entry is “inactive”.

Turning to `COc1ncc2nc(-c3ccc(Cl)cc3)c(=O)n(C)c2n1`, the activity change, negative = inhibition result is “inactive”.

Consider `Cc1cc(C)c2nc3c(c([C@H](O)[C@@H]4CCCCN4)c2c1)CC/C3=C/c1ccc(Cl)cc1`, for which the activity change, negative = inhibition is -12.7% [at 8 µM] (inactive).

For `Cc1nc2ccccc2c(=O)n1CCCn1ccnc1`, the activity change, negative = inhibition result is “inactive”.

Consider `Cc1c2c(nc3ccccc13)-c1cccc(=O)n1C2`, for which the activity change, negative = inhibition result is “inactive”.

In the case of `CCCCCCCCCCCC(=O)O`, the activity change, negative = inhibition result is “inactive”.

For the molecule `CO[C@H]1COC(=O)C/C=C\[C@H](C)COC(=O)[C@@H](OCc2ccccc2)/C=C\[C@@H]1C`, the activity change, negative = inhibition is -13% [at 1.6 µM] (inactive).

Turning to `CCS(=O)(=O)N(C)[C@@H]1c2cc(C#N)ccc2OC(C)(C)[C@H]1O`, the activity change, negative = inhibition entry is “inactive”.

For the molecule `C[C@@H](N)[C@@H](C)Cc1ccccc1`, the activity change, negative = inhibition was -3.08% [at 8 µM] (inactive).

For `CC1CN(Cc2nc3c(c(=O)n(C)c(=O)n3C)n2Cc2cccc(Cl)c2)CC(C)O1` (centres undefined), the activity change, negative = inhibition result is “inactive”.

As for `CC[C@]1(C)CC(=O)NC1=O`, the activity change, negative = inhibition entry is “inactive”.

On to `COC(=O)[C@@]1(Cc2ccc(F)cc2)[C@@H]2[C@@H](CC(=O)[C@H]2CC(=O)C(=O)N2CCCC2)CN1C(=O)c1ccccc1`, for which the activity change, negative = inhibition entry was “inactive”.

For the molecule `O=C(COc1ccccc1Cl)Nn1cnnc1`, the activity change, negative = inhibition result is “inactive”.

Consider `CSc1ccc(-c2c(C#N)c(N)nc3c2c(C)nn3-c2ccccc2)cc1`, for which the Potency was 1.26 µM (active).

Consider `Cc1ccnc(N2CCC(C(=O)NC3CCCCCC3)CC2)n1`, for which the activity change, negative = inhibition result is “inactive”.

As for `COc1ccccc1C(=O)C(O)c1ccccc1OC` (centres undefined), the activity change, negative = inhibition entry was “inactive”.

`CCCCC(CC)CN` (centres undefined): the activity change, negative = inhibition entry was “inactive”.

For the molecule `Cn1c2c(c(=O)n(C)c1=O)C1c3ccccc3OCC1C(C)(C)O2` (centres undefined), the activity change, negative = inhibition result is “inactive”.
